From ChEMBL document CHEMBL3988442, “University of Dundee, Small-Polar-MMV Screening Library” (2021)
Screen size: about 48,000 compounds; about 13,000 (27%) showed an effect of 50% or more. Some of the results follow.

tested on: Wolbachia pipientis; assay: Anti-Wolbachia Cell-Based Screen; type: functional; design: scale not given: in the data most compounds retested in dose-response had high values; settings: 5 µM

SMILES | Percent Effect [%]
COc1ccc2cc(-c3n[nH]cc3CN3CCSCC3)ccc2c1 | -6.074
CCN(CC(=O)N(C)C)C(=O)c1cc(-c2cccc(Cl)c2)no1 | -0.1751
COc1ccc(F)cc1CSCC(=O)N(C)CCC#N | -1.773
CC(C)c1nnc(N2C[C@@H]3CC[C@H](C2)N(CC2CCC2)C3)s1 | 78.31
CC(O)CN1CCC(CN(C)Cc2cc(C#N)ccc2F)CC1 (stereo not drawn) | -5.082
O=c1cc(N2CCCC2)cnn1CC(F)F | 95.3
O=C(O)c1ccnc(-c2ccnc(COc3cccc(F)c3)n2)c1 | -102.4
Cc1nc(CN2CCC(CNC(=O)CCC3CCCC3)CC2)oc1C | -6.137
CCOc1ccc(CNCCCn2ccnc2)cc1Cl.Cl.Cl | 1.454
Cc1c(F)cc(C(=O)O)cc1S(=O)(=O)Nc1ccc2c(c1)OCCO2 | -12.89
COc1ncccc1CNC(=O)CN1CCCCCC1=O | -54.83
Cc1cnn(CCC(=O)NS(=O)(=O)N2CCCc3ccccc32)c1 | 4.859
O=C1NCCCC12CCN(S(=O)(=O)N1CCOCC1)C2 (stereo not drawn) | -15.95
CCc1ccc(CN2CCC3(CCCN(C(=O)N(C)C)C3)C2)o1 (stereo not drawn) | 2.362
CCN(CC)C(=O)CSc1ncc[nH]1 | 45.3
CN(Cc1ccc(OCC(=O)N2CCOCC2)cc1)S(C)(=O)=O | -1.865
Cc1noc([C@H]2C[C@@H]3CCN(CC4CC4)C[C@H]3O2)n1.O=C(O)C(F)(F)F | 1.445
CCC(C)[C@H](NC(=O)c1cc(Br)ccc1-n1cnnn1)C(=O)OC (stereo partly drawn) | 6.622
COc1ccc(C(=O)Nc2nncs2)cn1 | -3.004
CCN(Cc1cccs1)S(=O)(=O)N(C)C(C)C | 15.86
CC(CN(C)C(=O)c1cn(C)nc1-c1ccc(F)cc1F)C(=O)O (stereo not drawn) | -1.433
CNC(=O)NC1CC2(CCNCC2)c2ccc(C)cc21 (stereo not drawn) | 2.029
COC(=O)CC1CCCCN1CC(=O)Nc1cc(F)ccc1F (stereo not drawn) | 97.72
COc1ccc(NC(=O)C2CCOC2)c(N2CCN(C(C)=O)CC2)n1 (stereo not drawn) | 4.465
CC(NC(=O)N(C)C1CC1)c1ccc(Oc2cccnc2)c(F)c1 (stereo not drawn) | 100.6

SMILES | Percent Effect [%]
CO[C@H]1CNC[C@@H]1NC(=O)c1cc(C)nc2c(C)cc(C)cc12 | 0.2692
Cc1ccc(Cl)cc1-n1nnnc1C1(N2CCCC2)CCCC1 | -26.05
O=C(O)C(F)(F)F.O=C(O)C(F)(F)F.O=C1NC2(CCN(Cc3nccs3)CC2)CC1c1ccncc1 (stereo not drawn) | -14.31
Cc1cc(-c2nnc(SCC(=O)O)n2C(C)c2ccccc2)nn1C (stereo not drawn) | 4.931
CC(C)CNC(=O)c1ccc(NC(=O)NC(C)C)cc1Cl | -2.856
CCC(C)(CC(=O)O)NC(=O)Cc1ccccc1Br (stereo not drawn) | 0.3012
Cc1cccc2cc(CN3CCC(O)(CN4CCCC4)CC3)c(=O)[nH]c12 | -13.98
O=C1CCOC[C@]2(CN(Cc3ccccc3)C[C@H]2c2ccccc2F)N1 | 94.73
CN(CCC(F)(F)F)c1nc2ccccc2c(=O)[nH]1 | -5.931
Cc1cccc(COc2ccc(C(C)NC(=O)CNC(N)=O)cc2)c1 (stereo not drawn) | 98.3
CN(CC(=O)N1CCC(Cc2cccc(C(N)=O)c2)C1)C1CCCC1 (stereo not drawn) | -18.46
Cc1ccnc(NCCSc2nccn2C)n1 | -1.785
CC(C)CN1C(=O)C2(CCN(Cc3cccs3)C2)c2ccccc21.O=C(O)C(F)(F)F (stereo not drawn) | 129.4
CCc1cc(N[C@H](C(N)=O)[C@@H](C)CC)n2nccc2n1 | -8.924
CC(=O)c1cc(CC(=O)NCc2ccc(F)cc2)cs1 | -15.8
Cc1cc(C)c(CNC(=O)NCCNc2ncccn2)c(=O)[nH]1 | -4.444
CCc1nc(C)cn1C(=O)Nc1ccc(C)cc1 | 109.3
CC(C)Oc1cccc(CN(C)C(=O)Nc2cccn(C)c2=O)c1 | -28.92
CN(C)C(=O)c1cc2ncc(C(=O)NC3CCCC3)cc2n1C | 130.7
CCC(CC)c1cc(CNC(=O)N2CCCC(c3ncc[nH]3)C2)on1 (stereo not drawn) | -2.928
Cc1cc(C[S+]([O-])CC(=O)NCc2cccc(Cl)c2)no1 (stereo not drawn) | 98
COc1cc(NC(=O)N(C)CC2CC2)ncn1 | -6.401
CC1(C(=O)NCCc2ccc(F)cc2)CCOCC1 | 104.4
CCNC(=O)N1CC2=CC(C)(C)COc3ccc(OC)c(c32)C1 | 61.47
Cc1occc1C(=O)NCC(=O)N(C)CCCOc1ccc(F)cc1 | -0.7534

SMILES | Percent Effect [%]
O=C1NC[C@@]2(C(=O)O)CN(Cc3cccc(CN4CCOCC4)c3)C[C@@H]12 | -10.55
O=C(c1cccc(S(=O)(=O)NCCc2nccs2)c1)N1CCOCC1 | -12.77
CCCN1CCC(Cc2noc(-c3[nH]cnc3C)n2)CC1 | 95.32
NCc1ccc(Oc2cccc(Cl)c2Cl)nc1 | 4.271
O=S1(=O)CCC(CNS(=O)(=O)N2CCc3ccccc3C2)C1 (stereo not drawn) | 5.684
c1ncc2c(n1)CN(c1ncnc3[nH]ccc13)CC2 | 97.2
COC(=O)C(CNC(=O)Nc1nncs1)Cc1ccc(O)cc1 (stereo not drawn) | -7.051
CC(C)c1noc(C(C)N2CCC(c3nc4ccccc4[nH]3)CC2)n1 (stereo not drawn) | 10.92
Cc1ccc(N(CCC#N)C(=O)CCc2cccnc2)cc1C | 98.05
CN1N=C(C(=O)N(Cc2ccco2)C2CCCC2)CCC1=O | 120.9
NC(=O)CN1CCC(C(=O)NCc2ccc3nonc3c2)CC1 | -14.82
CN1CCOC(C)(C(=O)Nc2nccs2)C1 (stereo not drawn) | 89.7
Cc1cc(CN(C2CC2)C(C)C(C)C)on1 (stereo not drawn) | 26.3
CSCCC(C)NC(=O)N(C)Cc1cc(Cl)cn1C (stereo not drawn) | -13.17
CC(CCc1ccccc1F)C(=O)NS(=O)(=O)N(C)C(C)C (stereo not drawn) | -0.5241
COCCC(=O)N1CCC(NC(=O)c2cscc2C)CC1 | 4.5
CCc1cnc(N)nc1NCc1ccc(OC)c(OC)c1 | -14.4
O=C(O)C(F)(F)F.O=C(O)C(F)(F)F.O=C(c1ccncc1)N1CC[C@@H]2CN(C3CCOCC3)CCO[C@@H]2C1 | 103.2
c1cnnc(N2CCCC2CNCc2nc(-c3ccsc3)no2)c1 (stereo not drawn) | 0.4887
CCN(Cc1noc(CC(C)C)n1)Cc1ccccc1C(=O)O | 3.594
Cc1cc(-c2nn3c(C4CCC4)nnc3s2)on1 | 155.9
CCc1ccc(C(=O)N2CCCN(Cc3csc(CC)n3)CC2)o1 | -14.26
Cc1ncsc1CCN1CCC(N(C)Cc2ncc(C(C)C)o2)C1 (stereo not drawn) | -3.966
